Assay outcomes deposited in PubChem BioAssay by National Center for Advancing Translational Sciences (NCATS).
SW480 rereplic – inducers of DNA re-replication in SW480 colon cancer cells; 340,000 tested, 1.8% active; Potency, µM (titrated, usually from 46.1 µM), inactives show top-dose re-replication activation, hits mostly activators; SW480 DNA re-replication, Hoechst DNA content imaging, 48 h; note: % of control where 0% means no effect; nearly all actives have a fitted effect of over 55% in size
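Quantitative HTS format with DMSO vehicle controls; 48 hr drug incubation at 37 C, then 40 min Hoechst staining and scanning imager measurement at 405 nm excitation.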
RGS4 inh – blocks human RGS4-accelerated GTP hydrolysis. Transcreener GDP fluorescence polarization, RGS4-accelerated GTP hydrolysis. Potency, µM (doses to about 114 µM), without a hit: top-dose activity change, negative = inhibition, actives largely listed as inhibitors. 390,000 tested, 0.039% active. AID 504845. P49798; note: % is set by controls: 0 for no effect and ±100 for the full control effect; nearly all actives have a fitted effect of over 75% in size
Target sequence (P49798 whole entry, looked up): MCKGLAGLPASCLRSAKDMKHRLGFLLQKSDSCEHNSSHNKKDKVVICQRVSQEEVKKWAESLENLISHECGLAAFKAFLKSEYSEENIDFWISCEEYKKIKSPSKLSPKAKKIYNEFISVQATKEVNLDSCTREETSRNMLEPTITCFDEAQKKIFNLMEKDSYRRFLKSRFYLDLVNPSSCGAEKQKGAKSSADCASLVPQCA
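MLSMR compounds (23 nl, pin-transferred) preincubated 10 min at room temperature with a 500nM (2x) first reagent, then RGS4 at 900nM (2x) plus Transcreener GDP mix added; fluorescence polarization (620/688 nm) read before and after 90 min at 30 °C.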
KB-V1 MDR tox – kills drug-selected multidrug resistant KB-V1 cells; Potency, µM (doses to about 46.1 µM), actives largely listed as cytotoxic; 400,000 tested, 3.4% active; KB-V1 MDR cells viability, CellTiter-Glo, 72 h; AID 1347076; note: % is set by controls: 0 for no effect and ±100 for the full control effect; nearly all actives have a fitted effect of over 60% in size
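Compound-treated KB-V1 multidrug-resistant cells, 72 h, 37 degrees C; viability by CellTiter-Glo. Fitted qHTS curves give the values.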
PTAP TSG101 blk – blocks PTAP/TSG101 interaction to inhibit HIV-1 budding | Q99816 | Fluorescence polarization, FITC-PTAP peptide / Tsg101 binding | Potency, µM (series often up to 115 µM), inactives show at the top dose activity change, negative = inhibition, usual class: inhibitors | 340,000 tested, under 10 active | AID 493005; active = well fitted inhibition curve with a large enough effect in the main read-out, with a control signal flat, not every such curve was filed as active; inconclusive = small, poorly fitted or top-dose-only effect, or effect the other way, or a change in a side signal; inactive = no such curve, though single readings can be large or run the other way; note: % of control where 0% means no effect
Target sequence (Q99816 whole entry, looked up): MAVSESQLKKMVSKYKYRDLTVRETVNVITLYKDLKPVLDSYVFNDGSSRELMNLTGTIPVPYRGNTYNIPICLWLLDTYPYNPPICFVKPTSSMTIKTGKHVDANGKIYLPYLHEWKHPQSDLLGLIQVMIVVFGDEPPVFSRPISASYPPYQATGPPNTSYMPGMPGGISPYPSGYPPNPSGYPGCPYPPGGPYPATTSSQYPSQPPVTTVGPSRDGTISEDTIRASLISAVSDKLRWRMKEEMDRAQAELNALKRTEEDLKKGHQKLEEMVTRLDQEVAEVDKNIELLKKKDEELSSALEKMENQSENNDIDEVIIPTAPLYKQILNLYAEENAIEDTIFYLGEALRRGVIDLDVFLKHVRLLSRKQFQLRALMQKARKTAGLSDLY
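Fluorescence polarization binding of Tsg101 binding domain (10 uM final) to FITC-labeled PTAP peptide (50 nM final) in HEPES pH 7.5 buffer with NaCl, Tween 20, EDTA, TCEP. Compounds added before peptide; binding 20 min at RT.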
KB-3-1 cytotox – KB-3-1 parental cell cytotoxicity | AID 1347075 | KB-3-1 viability, CellTiter-Glo ATP luminescence, 72 h | 400,000 tested, 1.4% active | Potency, µM (doses to about 46.1 µM), usual class: cytotoxic; note: % is set by controls: 0 for no effect and ±100 for the full control effect; nearly all actives have a fitted effect of over 60% in size
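Parental KB-3-1 viability, qHTS format: 72 h compound exposure, 37 °C; CellTiter-Glo; media-only wells and DMSO plates as controls; concentration-effect fits on corrected data.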
MCF10A rerep – DNA re-replication induction in MCF 10a cells; MCF 10A DNA re-replication, Hoechst nuclear intensity, 48 h; Potency, µM (top dose mostly 46.1 µM), for the others: at the highest dose activity, positive = re-replication, most hits filed as activators; 350,000 tested, 2.9% active; note: % of control where 0% means no effect; nearly all actives have a fitted effect of over 50% in size
* = called active by the depositor; ! = a repeat was not active; [ ] = dose if it differs, or a comment. Only some compounds are listed: those with a hit (about 6.6% of all), similar ones and a draw of the others. Unless noted, calls come from the whole dose curve; as a rule, active = well fitted curve in the direction sought with a large enough effect; inconclusive = small, poorly fitted or top-dose-only effect, or another doubt; inactive = no such curve, though single readings can be large; an effect the other way counts as inactive or inconclusive. Potency is the fitted concentration of half-maximal effect.

For Cc1cc(C)nc(S/C=C/C(=O)c2ccccc2F)n1 the results were SW480 rereplic -4%, RGS4 inh inconclusive, KB-V1 MDR tox inconclusive, PTAP TSG101 blk 0%, KB-3-1 cytotox inactive and MCF10A rerep 2.6µM*.
Cc1ccc(C2=CC(c3ccccc3F)n3c(nc4ccccc43)N2)cc1C (centres undefined) was read as RGS4 inh 0%, KB-V1 MDR tox inactive and KB-3-1 cytotox inconclusive.
Screening O=C(O)C1=C(CSc2nnnn2CS(=O)(=O)O)CS[C@@H]2[C@H](NC(=O)[C@H](O)c3ccccc3)C(=O)N12 returned SW480 rereplic -5% and MCF10A rerep 5%.
Screening CN(C)c1cccc(-c2cnc(N3CCC(c4ncc[nH]4)CC3)s2)c1 returned KB-V1 MDR tox inactive and KB-3-1 cytotox inactive.
CCOc1cc2c(cc1OCC)C(CC(=O)OC)N(C(=O)Nc1cc(C)cc(C)c1)CC2 (centres undefined) was read as RGS4 inh -21%.
For CCc1ccccc1NC(=O)C1CCN(c2nn3c(=O)cc(C)nc3s2)CC1 the results were RGS4 inh 21%, KB-V1 MDR tox inactive and KB-3-1 cytotox inactive.
For CC(=O)c1c(C)[nH]c(C(=O)OCc2ccc(Br)cc2)c1C the results were SW480 rereplic -5%, RGS4 inh -11%, KB-V1 MDR tox 6.5µM*, PTAP TSG101 blk 1%, KB-3-1 cytotox inconclusive and MCF10A rerep 16%.
CCOC(=O)c1c(-c2ccc(C)s2)csc1NC(=O)c1cccs1 was read as SW480 rereplic -15%, RGS4 inh -9%, KB-V1 MDR tox inactive, PTAP TSG101 blk -4%, KB-3-1 cytotox inactive and MCF10A rerep 10%.
COc1ccccc1/C=C1\CCCC2=C1Nc1nnnn1C2c1ccccc1OC (centres undefined) was read as SW480 rereplic inconclusive, RGS4 inh -53%, KB-V1 MDR tox 8.2µM*, PTAP TSG101 blk -1%, KB-3-1 cytotox inconclusive and MCF10A rerep inconclusive.
CSc1ccc(/C=c2\s/c(=C\C(=O)C(C)(C)C)n(CC(=O)NCCC3=CCCCC3)c2=O)cc1 was read as SW480 rereplic 2%, RGS4 inh 1%, KB-V1 MDR tox inactive, PTAP TSG101 blk -8%, KB-3-1 cytotox inactive and MCF10A rerep inconclusive.
`CCC(Sc1nc2ccccc2c2nc(CCn3c(C)nc4ccccc43)nn12)C(=O)Nc1ccc(F)cc1` (centres undefined) gave RGS4 inh 27%, KB-V1 MDR tox inactive and KB-3-1 cytotox inactive.
COCCNC(=O)CCSCc1ccccc1F was read as SW480 rereplic inconclusive, RGS4 inh -10%, KB-V1 MDR tox inactive, PTAP TSG101 blk -4%, KB-3-1 cytotox inactive and MCF10A rerep 4.1µM*.
For CN(C)CCC=C1c2ccccc2C=Cc2ccccc21 the results were SW480 rereplic inconclusive, RGS4 inh -13%[56.9 µM], KB-V1 MDR tox inconclusive, PTAP TSG101 blk 0%, KB-3-1 cytotox inactive and MCF10A rerep 1%.
Screening COc1ccc(NC(=O)c2ccco2)cc1NC(=O)C(C)(C)Oc1ccc(Cl)cc1 returned RGS4 inh -19%, KB-V1 MDR tox inactive and KB-3-1 cytotox inactive.
COc1ccc(NC(=O)CSc2nc3c(oc4ccccc43)c(=O)n2Cc2ccco2)cc1Cl was read as RGS4 inh -2%.
Screening COc1ccc(N(CC(=O)Nc2cc(C)ccc2C)S(=O)(=O)c2ccc(OC)c(OC)c2)cc1 returned RGS4 inh 0%, KB-V1 MDR tox inactive and KB-3-1 cytotox inactive.
COc1ccc(CCNC(=O)c2ccc(CS(=O)(=O)c3ccc(C)cc3)o2)cc1OC was read as SW480 rereplic -4%, RGS4 inh -6%, KB-V1 MDR tox 4.6µM*!, PTAP TSG101 blk -1%, KB-3-1 cytotox inconclusive and MCF10A rerep 26%.
For Cc1sc(-n2c(C)cc(/C=C3\SC(=S)NC3=O)c2C)c(C#N)c1C the results were SW480 rereplic 8.2µM*, RGS4 inh -47%, KB-V1 MDR tox inactive, PTAP TSG101 blk inconclusive, KB-3-1 cytotox inconclusive and MCF10A rerep -2%.
For Cc1ccc(C)c(-n2nnc(-c3nc(-c4ccccc4C)no3)c2C)c1 the results were RGS4 inh -7%.
CCc1noc(C)c1C(=O)Nc1ccc(C)c(S(=O)(=O)N2CCCCCC2)c1 was read as SW480 rereplic 14%, RGS4 inh 5%, KB-V1 MDR tox 7.3µM*, PTAP TSG101 blk -1%, KB-3-1 cytotox inactive and MCF10A rerep 11%.
For N#C/C(=C(/O)c1ccc(Cl)cc1)c1nc2ccccc2[nH]1 the results were SW480 rereplic 7%, RGS4 inh -16%, KB-V1 MDR tox inactive, PTAP TSG101 blk -5%, KB-3-1 cytotox inactive and MCF10A rerep -3%.
For Cc1nc(Nc2cnc(/C=C/c3cc(C(=O)Nc4cccc(C(F)(F)F)c4)ccc3C)cn2)cc(N2CCNCC2)n1 the results were SW480 rereplic 16µM*, RGS4 inh inconclusive, KB-V1 MDR tox inconclusive, PTAP TSG101 blk 16%, KB-3-1 cytotox inconclusive and MCF10A rerep 15µM*.
O=C(Cc1ccccc1)Nc1sc2c(c1C(=O)Nc1ccc(Br)cc1)CCCC2 was read as RGS4 inh -6%.
`O=C(CNC(=O)c1ccc(Cl)cc1)NC1CCCCC1` gave SW480 rereplic 8.2µM*, RGS4 inh -16%, KB-V1 MDR tox inactive, PTAP TSG101 blk 0%, KB-3-1 cytotox inactive and MCF10A rerep 1%.
Screening Cc1nn2c(=O)cc(COC(=O)c3ccccc3NC(=O)c3cccs3)nc2s1 returned RGS4 inh 21%.
CCOC(=O)C1CCN(C(=O)C(CC)c2ccccc2)CC1 (centres undefined) was read as SW480 rereplic 18µM*, RGS4 inh 11%, KB-V1 MDR tox inactive, PTAP TSG101 blk 0%, KB-3-1 cytotox inactive and MCF10A rerep -2%.
COc1cccc(/C=C2/SC(=S)N(CC(=O)Nc3nccs3)C2=O)c1 was read as RGS4 inh -7%, KB-V1 MDR tox inconclusive and KB-3-1 cytotox inactive.
